The text below walks through data of PMC5540273 (PLoS ONE, 2017).

Among the test systems are ERN1; FER; FES; FGFR1; FGFR2; FGFR3; FGFR4; FGR; FLT1; FLT3-autoinhibited; FLT3; FLT4; FRK.
Settings in all cases: concentration: 1 μM, replicates: in singlicate; n = 1
Another test relates to T1, ERK1.
T1 construct: gene MAPK3

Another test concerns T2, ERK2.
T2 construct: gene MAPK1

The test system of the next test is T3, ERK3.
T3 construct: gene MAPK6

The test system of the next test is T4, ERK4.
T4 construct: gene MAPK4

Another test deals with T5, ERK5.
T5 construct: gene MAPK7

In another test the test system is T6, ERK8.
T6 construct: gene MAPK15

For a further test, the system named is T7, FAK.
T7 construct: gene PTK2
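Note: KINOMEscan kinase panel screen.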

For the compound `O=C(O)C(F)(F)F.O=c1[nH]ccc2nc(N[C@@H]3CCNC3)nc(Nc3ccc4c(c3)S(=O)(=O)CC4)c12` [GSK2181306], the “%Inh” value turned out to be 55% with ERK1; 61% in the test on ERK2; 78% in the test on ERK3; 28% in the test on ERK4; 17% in the test with ERK5; 5% with ERK8. Moreover, the “%Inh” value with ERN1 is listed as 39%; with FAK it was 84%; in the test on FER, 75%; in the test on FES, 16%; in the test with FGFR1, 4%; with FGFR2, 33%. Further, the “%Inh” value in the test on FGFR3 was 21%; in the test with FGFR4, 0%; in the test on FGR, 45%; with FLT1, 32%; with FLT3-autoinhibited it was 79%; with FLT3, 61%. Moreover, the “%Inh” value is on record as 42% in the test on FLT4 and 26% in the test with FRK.
Consider `O=C(Nc1n[nH]c2nc(-c3cccc(O)c3)ccc12)C1CC1` [SB-711805], for which the “%Inh” value in the test on ERK1 amounted to 0%; in the test on ERK2, 0%; in the test with ERK3 it was 0%; with ERK4, 0%; in the test on ERK5, 47%; in the test with ERK8, 42%. For the same compound, the “%Inh” value in the test on ERN1 was 0%; in the test with FAK, 0%; with FER, 36%; in the test with FES, 0%; in the test on FGFR1, 18%; in the test with FGFR2 it was 0%. Moreover, the “%Inh” value is 0% with FGFR3; 0% in the test on FGFR4; 9% with FGR; 10% in the test on FLT1; 21% with FLT3-autoinhibited; 13% in the test on FLT3. Also, the “%Inh” value with FLT4 and in the test with FRK was 0% throughout.
With `COc1cccc(C2=C(Nc3cccc(O)c3)C(=O)NC2=O)c1` [SB-390771], the “%Inh” value is recorded as 3% in the test with ERK1; 0% in the test on ERK2; 6% in the test with ERK3; 26% in the test with ERK4; 0% in the test on ERK5; 16% with ERK8. In addition, the “%Inh” value in the test with ERN1 turned out to be 0%; in the test on FAK it was 0%; with FER, 0%; in the test with FES, 2%; in the test with FGFR1, 0%; in the test with FGFR2, 29%. Besides, the “%Inh” value in the test on FGFR3 stood at 28%; with FGFR4, 19%; in the test on FGR, 33%; with FLT1 it was 22%; in the test with FLT3-autoinhibited, 0%; with FLT3, 3%. The results for the “%Inh” value in the test with FLT4 and with FRK were 20% and 11%, respectively.
On to `COC(=O)Nc1nc2ccc(Oc3ccc(NC(=O)Nc4cc(C(F)(F)F)ccc4F)cc3)cc2[nH]1.Cl` [GW654607], for which the “%Inh” value in the test with ERK1 turned out to be 0%; in the test on ERK2, 6%; in the test on ERK3, 16%; with ERK4, 0%; in the test with ERK5 it was 0%; in the test with ERK8, 97.6%. In addition, the “%Inh” value with ERN1 is given as 10%; in the test on FAK, 0%; in the test with FER, 0%; in the test on FES it was 0%; in the test on FGFR1, 26%; in the test on FGFR2, 63%. In addition, the “%Inh” value in the test with FGFR3 turned out to be 11%; in the test on FGFR4, 17%; in the test on FGR, 12%; in the test on FLT1, 99.6%; in the test on FLT3-autoinhibited, 27%; with FLT3, 99%. Further, the “%Inh” value with FLT4 is on record as 99.9%; in the test on FRK, 94.7%.
For the compound `Cc1ccc(NC(=O)c2ccnc(N3CCCCC3)c2)cc1-c1ccc(C(=O)NCC2CC2)cc1` [GW775610], the “%Inh” value came to 37% in the test on ERK1; 9% with ERK2; 0% with ERK3; 21% in the test with ERK4; 6% with ERK5; 0% in the test with ERK8. The “%Inh” value came out at 70% in the test with ERN1; 0% with FAK; 4% in the test on FER; 4% in the test on FES; 4% in the test on FGFR1; 10% in the test with FGFR2. Besides, the “%Inh” value was 2% in the test on FGFR3; 0% in the test on FGFR4; 0% in the test on FGR; 36% in the test on FLT1; 6% in the test on FLT3-autoinhibited; 72% in the test on FLT3. For the same compound, the “%Inh” value worked out at 0% in the test with FLT4 and 32% with FRK.
In the case of `COc1ccc(C)c(Nc2ccnc(Nc3ccc(-c4cnc[nH]4)cc3)n2)c1.Cl` [GW784041], the “%Inh” value in the test on ERK1 is given as 0%; in the test on ERK2, 9%; in the test with ERK3, 16%; with ERK4, 0%; with ERK5, 0%; in the test with ERK8 it was 4%. Further, the “%Inh” value was determined as 0% with ERN1; 0% in the test on FAK; 2% in the test on FER; 2% with FES; 23% in the test on FGFR1; 4% with FGFR2. Besides, the “%Inh” value in the test on FGFR3 worked out at 48%; in the test with FGFR4 it was 100%; in the test on FGR, 86%; with FLT1, 14%; with FLT3-autoinhibited it was 0%; with FLT3 it was 15%. In addition, the “%Inh” value with FLT4 is listed as 10%; in the test with FRK, 69%.
As for `COc1cc(Nc2nccc(N3CCC(NS(=O)(=O)c4ccc(NC(C)=O)cc4)CC3)n2)cc(OC)c1OC` [GSK1379825], the “%Inh” value in the test on ERK1 was determined as 0%; with ERK2 it was 0%; in the test on ERK3, 83%; in the test with ERK4, 0%; in the test on ERK5, 0%; in the test on ERK8, 29%. For the same compound, the “%Inh” value is 0% in the test with ERN1; 0% with FAK; 6% in the test on FER; 48% in the test with FES; 17% in the test on FGFR1; 71% in the test with FGFR2. Further, the “%Inh” value in the test on FGFR3 was 59%; with FGFR4, 69%; in the test with FGR, 50%; in the test with FLT1, 53%; in the test with FLT3-autoinhibited, 73%; in the test with FLT3 it was 92%. Moreover, the “%Inh” value in the test on FLT4 is 71%; in the test on FRK it was 35%.
Take `O=C(Nc1n[nH]c2nc(-c3ccccc3O)ccc12)C1CC1` [SB-711880]: the “%Inh” value is recorded as 0% with ERK1; 0% in the test on ERK2; 0% in the test on ERK3; 0% in the test on ERK4; 0% with ERK5; 82% in the test on ERK8. The “%Inh” value was 0% in the test on ERN1; 0% in the test with FAK; 0% with FER; 0% in the test on FES; 31% in the test with FGFR1; 0% in the test on FGFR2. The “%Inh” value in the test with FGFR3 is given as 0%; in the test with FGFR4, 3%; in the test on FGR it was 0%; in the test with FLT1, 3%; in the test with FLT3-autoinhibited, 0%; with FLT3, 28%. Further, the “%Inh” value in the test on FLT4 and in the test on FRK was 0% in each case.
As for `N#Cc1cnc2cc(-c3cnc(CNCCN4CCOCC4)s3)ccc2c1Nc1ccc(Oc2ccccc2)cc1` [GW664114], the “%Inh” value in the test on ERK1 is given as 0%; with ERK2, 0%; in the test on ERK3, 0%; with ERK4, 48%; with ERK5, 0%; in the test on ERK8, 0%. The “%Inh” value with ERN1 was determined as 21%; in the test with FAK, 0%; in the test with FER it was 82%; in the test on FES it was 94.9%; with FGFR1, 0%; with FGFR2, 0%. The “%Inh” value in the test with FGFR3 was 2%; with FGFR4, 0%; with FGR it was 96.7%; with FLT1 it was 53%; in the test with FLT3-autoinhibited it was 7%; in the test with FLT3, 70%. Also, the “%Inh” value with FLT4 is recorded as 22%; in the test on FRK, 17%.
With `Cc1ccc(NC(=O)c2cccc(N3CCCCC3)c2)cc1-c1ccc(C(=O)NCC2CC2)cc1` [GSK1917008], the “%Inh” value came to 2% in the test with ERK1; 0% in the test with ERK2; 100% in the test with ERK3; 23% in the test on ERK4; 0% in the test on ERK5; 51% in the test on ERK8. The “%Inh” value amounted to 17% in the test on ERN1; 15% with FAK; 16% with FER; 21% with FES; 21% with FGFR1; 20% in the test with FGFR2. For the same compound, the “%Inh” value in the test with FGFR3 is listed as 21%; in the test on FGFR4, 18%; in the test on FGR, 24%; with FLT1 it was 34%; in the test on FLT3-autoinhibited, 20%; with FLT3, 0%. Further, the “%Inh” value is recorded as 13% in the test with FLT4 and 49% with FRK.
